Reference: the supplement of paper PMC6522484
± gives the standard deviation of the averaged measurements.

Tests used:
[1] = test system: DLD1; assay: cell viability (CellTiter-Glo) relative to plate median (fraction of plate median); higher = more viable cells; conditions: 5 µM; treatment time 24 h; reporter: 7TFP
Outline: (§1)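 Two independent replicates were averaged for each reported value. Library compounds were applied at a final 5 µM for 24 h to colorectal cancer cell lines stably expressing lentiviral TCF/Wnt firefly luciferase reporters. Firefly luciferase or CellTiterGlo luminescence from each well was normalised to the plate median.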

[2] = test system: HCT116; assay: as above; conditions: 5 µM; treatment time 24 h; reporter: TCF4/Wnt
Outline: as §1

[3] = test system: SW480; assay: as above; conditions: 5 µM; treatment time 24 h; reporter: 7TFP
Outline: as §1

[4] = test system: DLD1; assay: TCF/Wnt firefly luciferase reporter signal relative to plate median (fraction of plate median); higher = higher Wnt reporter signal; conditions: 5 µM; treatment time 24 h; reporter: 7TFP
Outline: as §1

[5] = test system: SW480; assay: as above; conditions: 5 µM; treatment time 24 h; reporter: 7TFP
Outline: as §1

Row | SMILES | cell viability [1] | cell viability [2] | cell viability [3] | TCF/Wnt firefly luciferase reporter signal [4] | TCF/Wnt firefly luciferase reporter signal [5]
1 | CN1CCC(=C2c3ccccc3CCc3sccc32)CC1 | 1.07 ± 0.014 | 1.14 ± 0.17 | 1.1 ± 0.064 | 1.05 ± 0.11 | 0.934 ± 0.061
2 | Cc1onc(-c2ccccc2)c1-c1ccc(S(N)(=O)=O)cc1 | 0.844 ± 0.058 | 1.02 ± 0.03 | 1.05 ± 0.1 | 0.91 ± 0.044 | 0.956 ± 0.17
3 | O=C1NC(Cc2ccc(O)cc2)C(=O)N2CCCC12 (stereo not given) [cyclo(prolyltyrosyl)] | 0.9655 ± 0.0021 | 0.95 ± 0.023 | 1.025 ± 0.0071 | 0.998 ± 0.2 | 0.887 ± 0.05
4 | O=C(O)CCCC[C@@H]1CCSS1 (racemic) | 1.06 ± 0.071 | 1.01 | 0.986 ± 0.035 | 0.856 ± 0.032 | 0.96 ± 0.023
5 | O=C1[C@@H]2CCCN2C(=O)[C@@H]2CCCN12 [Cyclo(Prolylprolyl)] | 0.978 ± 0.0071 | 1.03 ± 0.065 | 0.9595 ± 0.0078 | 0.811 ± 0.15 | 1.01 ± 0.05
6 | Cc1cc(-c2ccccc2)nnc1NCCN1CCOCC1 | 1.005 ± 0.0071 | 0.946 ± 0.077 | 1.03 ± 0.014 | 1.02 ± 0.035 | 1.05 ± 0.057
7 | CC(=O)N[C@@H](Cc1c[nH]c2ccccc12)C(N)=O | 1.07 ± 0.11 | 0.831 ± 0.1 | 1.07 ± 0.028 | 1.04 ± 0.18 | 0.891 ± 0.061
8 | Oc1c(I)cc(Cl)c2cccnc12 | 1.06 ± 0.21 | 0.949 ± 0.12 | 1.13 ± 0.042 | 1.2 ± 0.27 | 1.14 ± 0.11
9 | C[C@]12CC[C@H]3C(=CCc4cc(O)ccc43)[C@@H]1CCC2=O | 0.902 ± 0.086 | 0.869 ± 0.16 | 1.01 ± 0.031 | 1.07 ± 0.25 | 0.98 ± 0.057
10 | COc1ccc(-c2cc(=O)c3c(OC)c(OC)c(OC)cc3o2)cc1OC | 1.01 ± 0.022 | 1.055 ± 0.0071 | 1.015 ± 0.0071 | 1.07 ± 0.13 | 1.15 ± 0.16
11 | Nc1ccc(C(=O)O)c(O)c1 | 1.01 ± 0.021 | 1.06 ± 0.11 | 0.989 ± 0.013 | 1.04 ± 0.057 | 1.06 ± 0.1
12 | COc1cc(C)c(C(=O)Oc2cc(C)c(C(=O)O)c(O)c2C)c(OC)c1C | 0.961 ± 0.033 | 1.025 ± 0.0071 | 0.987 ± 0.047 | 0.953 ± 0.034 | 1 ± 0.099
13 | CN(C)[C@@H]1C(O)=C(C(N)=O)C(=O)[C@@]2(O)C(O)=C3C(=O)c4c(O)cccc4[C@@](C)(O)[C@H]3[C@H](O)[C@@H]12 | 1.02 ± 0.17 | 1.07 ± 0.071 | 1.01 ± 0.021 | 0.901 ± 0.18 | 1 ± 0.071
14 | CCC1=C[C@@H]2CN(C1)Cc1c([nH]c3ccccc13)[C@@](C(=O)OC)(c1cc3c(cc1OC)N(C)[C@H]1[C@@](O)(C(=O)OC)[C@H](OC(C)=O)[C@]4(CC)C=CCN5CC[C@]31[C@@H]54)C2 | 1 ± 0.11 | 0.544 ± 0.17 | 1.12 ± 0.11 | 0.911 ± 0.13 | 0.892 ± 0.12
15 | CC1(C)S[C@@H]2[C@H](NC(=O)[C@H](NC(=O)N3CCNC3=O)c3ccccc3)C(=O)N2[C@H]1C(=O)O | 1.07 ± 0.014 | 0.988 ± 0.0042 | 0.956 ± 0.046 | 0.903 ± 0.0099 | 0.919 ± 0.053
16 | O=C(O)C1=CC(=C(c2ccc(O)c(C(=O)O)c2)c2ccc(O)c(C(=O)O)c2)C=CC1=O | 1.03 ± 0.14 | 1.03 ± 0.028 | 1.06 ± 0.05 | 0.996 ± 0.09 | 1.01 ± 0.049
17 | OCCc1ccccc1 | 0.986 | 0.995 ± 0.05 | 0.959 ± 0.03 | 1.16 ± 0.085 | 1.12 ± 0.092
18 | CCCNCC(O)COc1ccccc1C(=O)CCc1ccccc1 (stereo not given) | 0.96 ± 0.085 | 1.07 ± 0.22 | 0.927 ± 0.033 | 1.06 ± 0.091 | 0.883 ± 0.12
19 | O=CN(O)CCCC(NC(=O)C(CO)NC(=O)C1COC(c2ccccc2O)=N1)C(=O)NCCC(=O)NC1CCCN(O)C1=O (stereo not given) [Oxachelin] | 0.9715 ± 0.0092 | 1.07 ± 0.16 | 1.03 ± 0.059 | 1.11 ± 0.021 | 1.03 ± 0.085
20 | Nc1ccc(/N=N/c2ccccc2)c(N)n1 | 1.1 ± 0.2 | 1.07 ± 0.035 | 1.1 ± 0.035 | 1.285 ± 0.0071 | 1.3 ± 0.028
21 | C/C=C/c1ccc(OC)cc1 | 1.07 ± 0.021 | 0.987 ± 0.047 | 1.03 ± 0.062 | 0.925 ± 0.12 | 0.943 ± 0.0014
22 | C[C@@H]1NC(=O)[C@@H](N)CNC(=O)[C@H](C2CCNC(=N)N2)NC(=O)/C(=C/NC(N)=O)NC(=O)[C@H](CNC(=O)CC(N)CCCN)NC1=O.N=C1NCC[C@H]([C@@H]2NC(=O)/C(=C/NC(N)=O)NC(=O)[C@H](CNC(=O)C[C@@H](N)CCCN)NC(=O)[C@H](CO)NC(=O)[C@@H](N)CNC2=O)N1 | 1.03 ± 0.052 | 0.993 ± 0.081 | 0.996 ± 0.076 | 0.816 ± 0.0071 | 0.871 ± 0.093
23 | NCCCC(O)(P(=O)(O)O)P(=O)(O)O | 0.98 ± 0.028 | 0.974 ± 0.12 | 0.963 ± 0.0042 | 0.974 ± 0.12 | 1.02 ± 0.03
24 | C[C@H]1[C@H](C)CC[C@]2(C(=O)O)CC[C@]3(C)C(=CC[C@@H]4[C@@]5(C)CC[C@H](O)C(C)(C)[C@@H]5CC[C@]43C)[C@H]12 | 0.978 ± 0.014 | 1.04 ± 0.014 | 1.03 ± 0.021 | 1.07 ± 0.057 | 1.06 ± 0.014
25 | CC1(C)C(=O)C=CC2(C)C1C=CC1(C)C2CCC2(C)C(c3ccoc3)OC(=O)C3OC312 (stereo not given) | 1.07 ± 0.042 | 1.1 ± 0.13 | 1.05 | 1.01 ± 0.1 | 0.964 ± 0.094
26 | C=C(C)[C@H]1COc2cc3oc(=O)ccc3cc2O1 | 1.1 ± 0.17 | 0.968 ± 0.026 | 1.09 ± 0.057 | 1.06 ± 0.092 | 1.1 ± 0.042
27 | NNC(=O)c1ccncc1 | 0.952 ± 0.018 | 0.959 ± 0.049 | 0.984 ± 0.051 | 0.8925 ± 0.00071 | 1.03 ± 0.028
28 | CCC/C=C1\OC(=O)C2=C1CCC=C2 | 0.992 ± 0.083 | 0.973 ± 0.0028 | 0.9545 ± 0.00071 | 0.948 ± 0.1 | 0.967 ± 0.061
29 | CC(C)c1c(O)ccc2c1CC[C@H]1C(C)(C)CCC[C@]21C | 1.16 ± 0.12 | 1 ± 0.13 | 1.03 ± 0.076 | 0.855 ± 0.11 | 0.996 ± 0.035
